Assay in all cases: DAPPL (digital affinity profiling via proximity ligation, sequencing); 10 mM Tris-HCl pH 7.5, 50 mM NaCl, 1 mM DTT, 4% glycerol, room temperature, 30 min; GST-TFs on glutathione beads, 16-mer random dsDNA library, 0.1% formaldehyde crosslink after washing; high values mean tight binding
Assay [1] deals with T1, FEV (Homo sapiens, UniProt Q99581 1-238).
T1 sequence: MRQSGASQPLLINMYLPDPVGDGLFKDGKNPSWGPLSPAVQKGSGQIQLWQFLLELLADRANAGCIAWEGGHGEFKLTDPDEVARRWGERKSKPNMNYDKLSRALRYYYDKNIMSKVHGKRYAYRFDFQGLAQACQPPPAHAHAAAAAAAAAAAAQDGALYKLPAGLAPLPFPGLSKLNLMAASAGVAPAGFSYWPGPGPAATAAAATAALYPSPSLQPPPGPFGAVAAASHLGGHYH
Conditions: protein: recombinant; tags: N-terminal GST; dsDNA, one strand shown. The procedure, abridged: (§1)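 Binding signal is each hexamer's read frequency for a factor divided by its frequency in the tag-only sample. The factors were GST-fused human transcription factors from yeast, captured on glutathione beads, DNA-barcoded and pooled with that sample. Pools were incubated with 200 nmole of a random double-stranded 16-mer DNA library in Tris/NaCl/DTT/glycerol buffer at room temperature for 30 min, then washed, crosslinked with 0.1% formaldehyde, proximity-ligated with BsaI/T4 ligase (1 h, 37 °C), PCR-amplified and sequenced on an Illumina NextSeq500.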

Assay [2] concerns the target ETV5 (Homo sapiens, UniProt P41161 1-510). Conditions: protein: recombinant; tags: N-terminal GST; dsDNA, one strand shown. The procedure, abridged:
as §1

Assay [3] deals with HSF1 (Homo sapiens, UniProt Q00613 1-529). The note with it: protein: recombinant; tags: N-terminal GST; chain copies: 3; dsDNA, one strand shown. The essentials:
as §1

Assay [4] deals with T2, SPIC (Homo sapiens, UniProt Q8N5J4 1-248).
T2 sequence: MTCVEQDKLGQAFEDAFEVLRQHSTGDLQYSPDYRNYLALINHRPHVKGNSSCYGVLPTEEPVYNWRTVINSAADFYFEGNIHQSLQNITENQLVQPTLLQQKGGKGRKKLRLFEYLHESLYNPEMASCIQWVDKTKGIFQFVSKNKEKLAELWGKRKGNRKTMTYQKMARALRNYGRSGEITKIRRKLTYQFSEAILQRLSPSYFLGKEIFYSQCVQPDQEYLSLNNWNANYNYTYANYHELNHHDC
The note with it: protein: recombinant; tags: N-terminal GST; dsDNA, one strand shown. The procedure, abridged:
as §1

In assay [5] the target is ELF4 (Homo sapiens, UniProt Q99607 1-663). The note with it: protein: recombinant; tags: N-terminal GST; dsDNA, one strand shown. The essentials: as §1
Sequence of ELF4 (Q99607 whole entry): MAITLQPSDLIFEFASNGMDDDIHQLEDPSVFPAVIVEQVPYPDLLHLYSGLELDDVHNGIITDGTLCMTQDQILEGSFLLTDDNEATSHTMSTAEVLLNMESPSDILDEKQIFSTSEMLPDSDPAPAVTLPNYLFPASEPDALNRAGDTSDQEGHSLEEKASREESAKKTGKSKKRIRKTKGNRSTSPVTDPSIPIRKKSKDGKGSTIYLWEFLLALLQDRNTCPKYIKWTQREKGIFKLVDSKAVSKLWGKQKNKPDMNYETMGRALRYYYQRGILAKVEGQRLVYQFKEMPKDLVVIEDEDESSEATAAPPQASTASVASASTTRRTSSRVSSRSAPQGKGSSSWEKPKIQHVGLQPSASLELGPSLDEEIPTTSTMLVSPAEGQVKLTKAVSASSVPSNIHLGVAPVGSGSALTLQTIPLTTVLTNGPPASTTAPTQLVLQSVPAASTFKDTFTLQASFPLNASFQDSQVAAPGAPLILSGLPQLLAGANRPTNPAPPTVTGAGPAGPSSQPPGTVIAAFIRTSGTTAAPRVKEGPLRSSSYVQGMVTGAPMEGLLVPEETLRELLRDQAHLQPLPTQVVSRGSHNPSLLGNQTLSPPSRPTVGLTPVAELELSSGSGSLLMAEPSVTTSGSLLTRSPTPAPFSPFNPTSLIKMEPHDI
For assay [6], the target named is T3, ELK4 (Homo sapiens, UniProt P28324-2 1-405).
T3 sequence: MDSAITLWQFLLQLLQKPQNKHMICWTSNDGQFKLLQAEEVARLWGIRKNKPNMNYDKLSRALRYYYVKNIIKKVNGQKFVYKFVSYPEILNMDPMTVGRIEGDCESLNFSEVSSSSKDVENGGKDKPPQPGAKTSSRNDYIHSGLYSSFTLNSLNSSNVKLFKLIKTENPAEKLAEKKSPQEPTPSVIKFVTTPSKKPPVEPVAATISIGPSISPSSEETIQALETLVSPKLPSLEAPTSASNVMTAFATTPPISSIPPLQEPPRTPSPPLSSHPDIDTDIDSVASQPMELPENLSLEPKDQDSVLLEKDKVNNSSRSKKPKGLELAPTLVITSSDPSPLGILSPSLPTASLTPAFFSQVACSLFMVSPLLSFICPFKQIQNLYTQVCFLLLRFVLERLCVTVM
Conditions: protein: recombinant; tags: N-terminal GST; dsDNA, one strand shown. The essentials: as §1

For assay [7], the target named is T4, ETV2 (Homo sapiens, UniProt O00321 1-342).
T4 sequence: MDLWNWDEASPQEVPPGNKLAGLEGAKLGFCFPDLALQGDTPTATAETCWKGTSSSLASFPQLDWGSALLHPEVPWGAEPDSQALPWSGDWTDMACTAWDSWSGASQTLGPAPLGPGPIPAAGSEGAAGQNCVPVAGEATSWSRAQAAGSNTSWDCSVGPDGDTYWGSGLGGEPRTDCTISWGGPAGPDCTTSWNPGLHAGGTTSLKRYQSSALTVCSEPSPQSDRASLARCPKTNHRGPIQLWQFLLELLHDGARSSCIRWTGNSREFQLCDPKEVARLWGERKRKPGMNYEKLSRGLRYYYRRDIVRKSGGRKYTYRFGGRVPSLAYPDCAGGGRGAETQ
The note with it: protein: recombinant; tags: N-terminal GST; dsDNA, one strand shown. The procedure, abridged: as §1

Assay [8] deals with T5, ELF3 (Homo sapiens, UniProt P78545 1-371).
T5 sequence: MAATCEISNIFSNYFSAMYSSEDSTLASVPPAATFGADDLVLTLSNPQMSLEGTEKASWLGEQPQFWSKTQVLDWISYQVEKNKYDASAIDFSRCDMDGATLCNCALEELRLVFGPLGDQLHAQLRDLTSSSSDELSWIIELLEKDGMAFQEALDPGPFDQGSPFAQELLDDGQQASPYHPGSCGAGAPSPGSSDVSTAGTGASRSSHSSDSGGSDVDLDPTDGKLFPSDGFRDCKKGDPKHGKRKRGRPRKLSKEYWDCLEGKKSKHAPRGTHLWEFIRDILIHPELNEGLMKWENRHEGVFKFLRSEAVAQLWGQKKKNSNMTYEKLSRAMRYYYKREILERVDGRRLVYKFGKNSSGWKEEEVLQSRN
The note with it: protein: recombinant; tags: N-terminal GST; dsDNA, one strand shown. The procedure, abridged: as §1

For assay [9], the target named is CRX (Homo sapiens, UniProt O43186 1-299). The note with it: protein: recombinant; tags: N-terminal GST; dsDNA, one strand shown. The procedure, abridged:
as §1

For assay [10], the target named is ETV1 (Homo sapiens, UniProt P50549 1-477). The note with it: protein: recombinant; tags: N-terminal GST; dsDNA, one strand shown. The essentials: as §1
Sequence of ETV1 (P50549 whole entry): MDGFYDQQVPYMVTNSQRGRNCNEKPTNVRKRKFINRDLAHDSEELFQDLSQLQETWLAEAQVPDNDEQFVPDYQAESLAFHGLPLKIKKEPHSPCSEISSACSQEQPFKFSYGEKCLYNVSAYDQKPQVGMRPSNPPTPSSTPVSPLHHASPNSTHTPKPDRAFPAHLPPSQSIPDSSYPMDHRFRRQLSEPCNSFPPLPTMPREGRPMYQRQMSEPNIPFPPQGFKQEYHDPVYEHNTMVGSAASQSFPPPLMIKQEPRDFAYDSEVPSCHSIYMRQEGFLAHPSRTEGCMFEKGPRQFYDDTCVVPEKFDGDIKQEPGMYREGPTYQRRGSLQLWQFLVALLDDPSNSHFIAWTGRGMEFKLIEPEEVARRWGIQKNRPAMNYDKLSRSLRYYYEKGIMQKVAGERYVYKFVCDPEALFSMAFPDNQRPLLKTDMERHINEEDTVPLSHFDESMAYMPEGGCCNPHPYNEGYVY
For assay [11], the target named is T6, ERF (Homo sapiens, UniProt P50548 1-548).
T6 sequence: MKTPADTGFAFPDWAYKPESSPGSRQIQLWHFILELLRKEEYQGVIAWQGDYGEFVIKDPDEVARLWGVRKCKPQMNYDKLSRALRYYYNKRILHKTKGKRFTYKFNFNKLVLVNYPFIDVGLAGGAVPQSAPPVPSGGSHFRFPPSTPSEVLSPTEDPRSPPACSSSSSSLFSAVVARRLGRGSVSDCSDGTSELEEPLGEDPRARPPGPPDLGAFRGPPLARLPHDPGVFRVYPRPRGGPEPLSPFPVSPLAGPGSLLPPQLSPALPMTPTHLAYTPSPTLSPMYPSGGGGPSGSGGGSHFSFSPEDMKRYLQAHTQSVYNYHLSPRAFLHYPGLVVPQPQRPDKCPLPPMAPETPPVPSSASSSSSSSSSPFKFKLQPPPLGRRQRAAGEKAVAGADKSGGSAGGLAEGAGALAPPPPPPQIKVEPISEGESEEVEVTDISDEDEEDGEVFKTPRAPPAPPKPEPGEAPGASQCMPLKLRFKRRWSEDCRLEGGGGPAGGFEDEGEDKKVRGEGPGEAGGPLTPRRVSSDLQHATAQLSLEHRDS
Conditions: protein: recombinant; tags: N-terminal GST; dsDNA, one strand shown. The procedure, abridged: as §1

For assay [12], the target named is T7, ETV3L (Homo sapiens, UniProt Q6ZN32 1-361).
T7 sequence: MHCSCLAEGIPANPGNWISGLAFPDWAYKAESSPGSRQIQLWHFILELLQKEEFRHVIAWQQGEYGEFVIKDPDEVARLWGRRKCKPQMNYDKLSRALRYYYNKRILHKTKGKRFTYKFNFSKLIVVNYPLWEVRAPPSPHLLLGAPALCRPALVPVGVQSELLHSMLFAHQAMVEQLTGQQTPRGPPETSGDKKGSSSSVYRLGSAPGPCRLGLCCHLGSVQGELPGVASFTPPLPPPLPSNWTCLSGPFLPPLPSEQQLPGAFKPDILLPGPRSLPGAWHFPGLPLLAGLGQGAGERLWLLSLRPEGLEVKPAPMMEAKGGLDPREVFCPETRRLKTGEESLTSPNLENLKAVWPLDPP
The note with it: protein: recombinant; tags: N-terminal GST; dsDNA, one strand shown. The procedure, abridged: as §1

For assay [13], the target named is T8, ETS2 (Homo sapiens, UniProt P15036 1-469).
T8 sequence: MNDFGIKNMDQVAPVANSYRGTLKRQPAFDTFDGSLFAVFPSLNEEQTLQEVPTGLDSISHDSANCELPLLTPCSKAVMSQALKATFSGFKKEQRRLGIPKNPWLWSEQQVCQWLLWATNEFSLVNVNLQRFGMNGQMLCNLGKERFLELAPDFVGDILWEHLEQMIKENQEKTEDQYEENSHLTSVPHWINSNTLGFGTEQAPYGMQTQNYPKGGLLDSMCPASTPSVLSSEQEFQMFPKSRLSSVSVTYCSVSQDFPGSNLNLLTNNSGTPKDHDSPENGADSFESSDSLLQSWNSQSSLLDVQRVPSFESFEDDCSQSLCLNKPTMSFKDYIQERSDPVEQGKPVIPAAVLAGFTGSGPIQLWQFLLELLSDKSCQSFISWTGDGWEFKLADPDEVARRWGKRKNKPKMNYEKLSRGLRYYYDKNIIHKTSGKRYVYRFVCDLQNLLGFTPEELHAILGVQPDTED
The note with it: protein: recombinant; tags: N-terminal GST; dsDNA, one strand shown. The essentials: as §1

For assay [14], the target named is T9, SPDEF (Homo sapiens, UniProt O95238 1-335).
T9 sequence: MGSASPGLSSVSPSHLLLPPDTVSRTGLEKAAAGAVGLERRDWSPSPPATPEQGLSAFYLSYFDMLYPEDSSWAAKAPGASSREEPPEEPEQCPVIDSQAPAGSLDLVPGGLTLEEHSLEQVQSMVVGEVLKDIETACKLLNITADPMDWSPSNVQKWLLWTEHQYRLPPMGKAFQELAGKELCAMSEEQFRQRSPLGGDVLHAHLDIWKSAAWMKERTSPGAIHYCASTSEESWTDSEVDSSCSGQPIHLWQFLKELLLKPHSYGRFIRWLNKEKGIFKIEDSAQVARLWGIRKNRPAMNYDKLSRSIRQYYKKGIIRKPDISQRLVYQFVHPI
The note with it: protein: recombinant; tags: N-terminal GST; dsDNA, one strand shown. The procedure, abridged:
as §1

For assay [15], the target named is T10, ETV7 (Homo sapiens, UniProt Q9Y603 1-341).
T10 sequence: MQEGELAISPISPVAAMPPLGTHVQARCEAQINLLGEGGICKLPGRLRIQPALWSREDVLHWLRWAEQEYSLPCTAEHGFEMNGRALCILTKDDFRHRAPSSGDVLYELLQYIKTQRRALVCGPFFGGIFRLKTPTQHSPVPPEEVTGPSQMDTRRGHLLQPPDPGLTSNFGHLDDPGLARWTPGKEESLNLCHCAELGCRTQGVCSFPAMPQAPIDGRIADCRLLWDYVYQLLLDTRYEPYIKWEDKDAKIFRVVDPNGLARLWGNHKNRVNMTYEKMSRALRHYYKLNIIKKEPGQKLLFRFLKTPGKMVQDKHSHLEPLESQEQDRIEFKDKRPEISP
The note with it: protein: recombinant; tags: N-terminal GST; dsDNA, one strand shown. The essentials: as §1

In assay [16] the target is T11, ELF5 (Homo sapiens, UniProt Q9UKW6-2 1-255).
T11 sequence: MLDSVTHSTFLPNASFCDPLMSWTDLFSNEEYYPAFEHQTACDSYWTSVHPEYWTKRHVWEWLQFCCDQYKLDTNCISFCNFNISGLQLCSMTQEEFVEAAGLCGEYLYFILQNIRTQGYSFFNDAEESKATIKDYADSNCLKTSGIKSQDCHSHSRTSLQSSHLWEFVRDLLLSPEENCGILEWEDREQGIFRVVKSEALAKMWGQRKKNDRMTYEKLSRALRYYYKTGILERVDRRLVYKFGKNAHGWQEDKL
Conditions: protein: recombinant; tags: N-terminal GST; dsDNA, one strand shown. The essentials: as §1

Assay [17] concerns the target T12, ETV3 (Homo sapiens, UniProt P41162-2 1-143).
T12 sequence: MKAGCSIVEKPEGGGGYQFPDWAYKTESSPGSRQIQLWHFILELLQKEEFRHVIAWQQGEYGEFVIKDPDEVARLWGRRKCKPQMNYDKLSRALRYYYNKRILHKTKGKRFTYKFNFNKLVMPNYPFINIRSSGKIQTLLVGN
Conditions: protein: recombinant; tags: N-terminal GST; dsDNA, one strand shown. The essentials: as §1

For assay [18], the target named is ETV6 (Homo sapiens, UniProt P41212 1-452). The note with it: protein: recombinant; tags: N-terminal GST; dsDNA, one strand shown. The essentials: as §1
Sequence of ETV6 (P41212 whole entry): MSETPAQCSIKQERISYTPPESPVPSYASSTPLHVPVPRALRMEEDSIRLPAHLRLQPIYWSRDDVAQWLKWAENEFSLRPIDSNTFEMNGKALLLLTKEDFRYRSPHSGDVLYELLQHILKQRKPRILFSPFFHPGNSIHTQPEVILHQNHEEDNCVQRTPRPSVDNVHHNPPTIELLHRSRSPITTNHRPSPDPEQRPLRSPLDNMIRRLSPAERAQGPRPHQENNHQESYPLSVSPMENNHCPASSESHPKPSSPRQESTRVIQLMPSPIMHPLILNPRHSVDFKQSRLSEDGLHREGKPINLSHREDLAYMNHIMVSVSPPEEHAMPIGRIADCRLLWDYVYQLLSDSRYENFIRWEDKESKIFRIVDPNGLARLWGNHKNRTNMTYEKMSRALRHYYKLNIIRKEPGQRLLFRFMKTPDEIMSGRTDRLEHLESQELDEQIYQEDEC

Sequence of HSF1 (Q00613 whole entry): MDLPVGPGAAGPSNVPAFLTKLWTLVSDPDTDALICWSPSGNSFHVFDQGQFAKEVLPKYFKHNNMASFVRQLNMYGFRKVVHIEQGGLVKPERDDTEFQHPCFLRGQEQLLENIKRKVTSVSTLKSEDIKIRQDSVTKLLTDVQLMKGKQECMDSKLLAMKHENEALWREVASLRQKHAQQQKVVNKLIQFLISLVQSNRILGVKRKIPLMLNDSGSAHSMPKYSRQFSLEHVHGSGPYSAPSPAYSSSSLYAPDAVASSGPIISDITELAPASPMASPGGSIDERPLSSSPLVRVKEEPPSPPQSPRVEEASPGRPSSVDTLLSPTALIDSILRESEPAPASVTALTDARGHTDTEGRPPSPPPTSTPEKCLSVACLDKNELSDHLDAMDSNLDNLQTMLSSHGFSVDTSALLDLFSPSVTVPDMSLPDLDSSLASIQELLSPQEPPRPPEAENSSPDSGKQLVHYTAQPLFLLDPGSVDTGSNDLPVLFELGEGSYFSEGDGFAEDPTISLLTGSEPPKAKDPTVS
Sequence of CRX (O43186 whole entry): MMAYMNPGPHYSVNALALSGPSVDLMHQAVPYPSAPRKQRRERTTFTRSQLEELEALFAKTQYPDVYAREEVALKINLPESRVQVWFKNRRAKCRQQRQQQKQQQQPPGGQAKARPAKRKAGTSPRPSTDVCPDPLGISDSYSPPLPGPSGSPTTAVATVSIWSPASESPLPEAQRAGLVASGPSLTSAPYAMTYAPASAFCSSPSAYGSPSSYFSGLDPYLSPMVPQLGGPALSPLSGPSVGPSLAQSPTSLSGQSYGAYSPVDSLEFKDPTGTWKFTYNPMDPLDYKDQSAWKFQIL
Sequence of ETV5 (P41161 whole entry): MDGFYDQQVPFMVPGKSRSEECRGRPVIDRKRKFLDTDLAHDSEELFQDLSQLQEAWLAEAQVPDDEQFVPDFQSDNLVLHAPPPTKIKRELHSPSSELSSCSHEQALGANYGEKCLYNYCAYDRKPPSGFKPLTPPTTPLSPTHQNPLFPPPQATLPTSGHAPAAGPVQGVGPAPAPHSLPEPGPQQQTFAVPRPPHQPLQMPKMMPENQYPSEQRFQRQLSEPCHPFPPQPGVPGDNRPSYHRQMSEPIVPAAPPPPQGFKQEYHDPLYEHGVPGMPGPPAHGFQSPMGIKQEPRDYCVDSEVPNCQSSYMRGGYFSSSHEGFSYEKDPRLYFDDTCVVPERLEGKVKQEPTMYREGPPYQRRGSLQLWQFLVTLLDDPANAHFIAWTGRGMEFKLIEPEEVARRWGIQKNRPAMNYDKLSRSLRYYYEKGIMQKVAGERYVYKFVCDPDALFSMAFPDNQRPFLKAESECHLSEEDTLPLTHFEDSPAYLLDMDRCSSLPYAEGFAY

Consider ACATGC, for which the binding signal is 1.3 fold enrichment (6-mer frequency, TF over GST control) in assay [1]; 1.25 fold enrichment (6-mer frequency, TF over GST control) in assay [2]; 1.1 fold enrichment (6-mer frequency, TF over GST control) in assay [3]; 1.27 fold enrichment (6-mer frequency, TF over GST control) in assay [4]; 1.26 fold enrichment (6-mer frequency, TF over GST control) in [5]; 1.2 fold enrichment (6-mer frequency, TF over GST control) in [6]. Also, the binding signal in assay [7] is 1.44 fold enrichment (6-mer frequency, TF over GST control); in assay [8], 1.28 fold enrichment (6-mer frequency, TF over GST control); in assay [9], 1.03 fold enrichment (6-mer frequency, TF over GST control); in assay [10] it was 1.3 fold enrichment (6-mer frequency, TF over GST control); in assay [11], 1.37 fold enrichment (6-mer frequency, TF over GST control); in assay [12], 1.26 fold enrichment (6-mer frequency, TF over GST control). Moreover, the binding signal in assay [13] is 1.25 fold enrichment (6-mer frequency, TF over GST control); in assay [14], 1.24 fold enrichment (6-mer frequency, TF over GST control); in assay [15] it was 1.23 fold enrichment (6-mer frequency, TF over GST control); in [16] it was 1.23 fold enrichment (6-mer frequency, TF over GST control); in assay [17] it was 1.22 fold enrichment (6-mer frequency, TF over GST control); in assay [18], 1.45 fold enrichment (6-mer frequency, TF over GST control).
